Measurements published in PubChem BioAssay AID1159580 (chemical genetic matrix, 2015).
About 2,000 (36%) of roughly 5,500 compounds were called active. About 18% were inconclusive and are not listed. Rule as the data show it: active = normalized growth mostly below about 0.91 (no sharp cut-off); inconclusive = no clear call, values can overlap the other calls; inactive = mostly above about 0.92. This is one part of the list.

Assay: chemical genetic growth profiling, strain panel (AID 1159580);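 also: tested at 20 µM; growth read once vehicle control cultures reached saturation at 30 °C; 1 = growth at the plate median or of vehicle wells; lower values mean less growth of the strain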
Conditions: growth OD

Measured: normalized growth

O=C(OC1Cc2c(O)cc(O)cc2OC1c1cc(O)c(O)c(O)c1-c1c(C2Oc3cc(O)cc(O)c3CC2OC(=O)c2cc(O)c(O)c(O)c2)cc(O)c(O)c1O)c1cc(O)c(O)c(O)c1 (centres undefined)
inactive: S. cerevisiae deletion strains, locus YAL026C, strain drs2, active compounds read low 0.982 | S. cerevisiae deletion strains, locus YAL030W, strain snc1, active compounds read low 0.998 | S. cerevisiae deletion strains, locus YBL061C, strain skt5, active compounds read low 0.982 | S. cerevisiae deletion strains, locus YBR009C, strain hhf1, active compounds read low 0.995 | S. cerevisiae deletion strains, locus YBR021W, strain FUR4, active compounds read low 0.988 | S. cerevisiae deletion strains, locus YBR023C, strain chs3, active compounds read low 0.941 | S. cerevisiae deletion strains, locus YBR171W, strain sec66, active compounds read low 1.01 | S. cerevisiae deletion strains, locus YBR229C, strain ROT2, active compounds read low 1 | S. cerevisiae deletion strains, locus YBR231C, strain swc5, active compounds read low 0.929 | S. cerevisiae deletion strains, locus YBR279W, strain paf1, active compounds read low 0.989 | S. cerevisiae deletion strains, locus YCL011C, strain gbp2, active compounds read low 1.01 | S. cerevisiae deletion strains, locus YCL016C, strain dcc1, active compounds read low 1.01 | S. cerevisiae deletion strains, locus YCL029C, strain bik1, active compounds read low 0.981 | S. cerevisiae deletion strains, locus YCL061C, strain MRC1, active compounds read low 1.01 | S. cerevisiae deletion strains, locus YCL069W, strain vba3, active compounds read low 1.02 | S. cerevisiae deletion strains, locus YCR088W, strain abp1, active compounds read low 1.02 | S. cerevisiae deletion strains, locus YDL005C, strain med2, active compounds read low 1.02 | S. cerevisiae deletion strains, locus YDL035C, strain GPR1, active compounds read low 1.04 | S. cerevisiae deletion strains, locus YDL040C, strain nat1, active compounds read low 1.03 | S. cerevisiae deletion strains, locus YDL074C, strain BRE1, active compounds read low 0.969 | S. cerevisiae deletion strains, locus YDL101C, strain DUN1, active compounds read low 1 | S. cerevisiae deletion strains, locus YDL185W, strain tfp1, active compounds read low 0.988 | S. cerevisiae deletion strains, locus YDL192W, strain arf1, active compounds read low 0.985 | S. cerevisiae deletion strains, locus YDR001C, strain nth1, active compounds read low 1.02 | S. cerevisiae deletion strains, locus YDR101C, strain arx1, active compounds read low 0.998 | S. cerevisiae deletion strains, locus YDR150W, strain NUM1, active compounds read low 1 | S. cerevisiae deletion strains, locus YDR159W, strain sac3, active compounds read low 1.11 | S. cerevisiae deletion strains, locus YDR162C, strain NBP2, active compounds read low 1.02 | S. cerevisiae deletion strains, locus YDR195W, strain ref2 1.07 | S. cerevisiae deletion strains, locus YDR297W, strain sur2, active compounds read low 0.992 | S. cerevisiae deletion strains, locus YDR318W, strain mcm21, active compounds read low 0.995 | S. cerevisiae deletion strains, locus YDR334W, strain swr1, active compounds read low 0.977 | S. cerevisiae deletion strains, locus YDR335W, strain msn5, active compounds read low 1 | S. cerevisiae deletion strains, locus YDR388W, active compounds read low 0.99 | S. cerevisiae deletion strains, locus YDR392W, strain spt3, active compounds read low 1.02 | S. cerevisiae deletion strains, locus YDR502C, strain sam2, active compounds read low 0.985 | S. cerevisiae deletion strains, locus YEL003W, strain gim4, active compounds read low 0.989 | S. cerevisiae deletion strains, locus YEL037C, strain rad23, active compounds read low 0.993 | S. cerevisiae deletion strains, locus YEL061C, strain CIN8 (second series), active compounds read low 1.01 | S. cerevisiae deletion strains, locus YEL061C, strain CIN8, active compounds read low 1.01 | S. cerevisiae deletion strains, locus YER016W, strain bim1, active compounds read low 1.01 | S. cerevisiae deletion strains, locus YER110C, active compounds read low 0.994 | S. cerevisiae deletion strains, locus YER111C, strain swi4, active compounds read low 0.973 | S. cerevisiae deletion strains, locus YER155C, strain BEM2 (second series), active compounds read low 0.994 | S. cerevisiae deletion strains, locus YER155C, strain BEM2, active compounds read low 0.977 | S. cerevisiae deletion strains, locus YER167W, strain BCK2, active compounds read low 1 | S. cerevisiae deletion strains, locus YFR010W, strain ubp6, active compounds read low 0.934 | S. cerevisiae deletion strains, locus YGL078C, strain dbp3, active compounds read low 0.987 | S. cerevisiae deletion strains, locus YGL086W, strain mad1, active compounds read low 1 | S. cerevisiae deletion strains, locus YGL167C, strain pmr1, active compounds read low 1 | S. cerevisiae deletion strains, locus YGL173C, strain kem1, active compounds read low 0.981 | S. cerevisiae deletion strains, locus YGL227W, strain vid30, active compounds read low 1.05 | S. cerevisiae deletion strains, locus YGL240W, strain doc1, active compounds read low 1.04 | S. cerevisiae deletion strains, locus YGL248W, strain PDE1, active compounds read low 1 | S. cerevisiae deletion strains, locus YGL253W, strain hxk2, active compounds read low 0.994 | S. cerevisiae deletion strains, locus YGR078C, strain PAC10, active compounds read low 0.983 | S. cerevisiae deletion strains, locus YGR135W, strain pre9, active compounds read low 0.989 | S. cerevisiae deletion strains, locus YGR252W, strain gcn5, active compounds read low 1.01 | S. cerevisiae deletion strains, locus YHR013C, strain ard1, active compounds read low 0.852 | S. cerevisiae deletion strains, locus YHR030C, strain SLT2, active compounds read low 0.998 | S. cerevisiae deletion strains, locus YHR079C, strain IRE1 (second series), active compounds read low 0.987 | S. cerevisiae deletion strains, locus YHR094C, strain hxt1, active compounds read low 0.989 | S. cerevisiae deletion strains, locus YHR129C, strain ARP1, active compounds read low 0.983 | S. cerevisiae deletion strains, locus YHR142W, strain chs7, active compounds read low 0.95 | S. cerevisiae deletion strains, locus YHR200W, strain rpn10, active compounds read low 1 | S. cerevisiae deletion strains, locus YIL066C, strain RNR3, active compounds read low 1.03 | S. cerevisiae deletion strains, locus YIL073C, strain SPO22, active compounds read low 1.1 | S. cerevisiae deletion strains, locus YIL125W, strain kgd1, active compounds read low 0.973 | S. cerevisiae deletion strains, locus YIR030C, strain dcg1, active compounds read low 0.995 | S. cerevisiae deletion strains, locus YJL092W, strain hpr5, active compounds read low 1.03 | S. cerevisiae deletion strains, locus YJL095W, strain BCK1 (second series), active compounds read low 0.987 | S. cerevisiae deletion strains, locus YJL095W, strain BCK1, active compounds read low 0.976 | S. cerevisiae deletion strains, locus YJL115W, strain asf1, active compounds read low 1.02 | S. cerevisiae deletion strains, locus YJL129C, strain trk1, active compounds read low 1.04 | S. cerevisiae deletion strains, locus YJL134W, strain LCB3, active compounds read low 1.02 | S. cerevisiae deletion strains, locus YJL154C, strain vps35, active compounds read low 1.01 | S. cerevisiae deletion strains, locus YJL164C, strain tpk1, active compounds read low 0.937 | S. cerevisiae deletion strains, locus YJL166W, strain qcr8, active compounds read low 0.989 | S. cerevisiae deletion strains, locus YJL168C, strain set2, active compounds read low 0.981 | S. cerevisiae deletion strains, locus YJL187C, strain SWE1 (second series), active compounds read low 1.01 | S. cerevisiae deletion strains, locus YJR043C, strain POL32, active compounds read low 1.06 | S. cerevisiae deletion strains, locus YKL009W, strain mrt4, active compounds read low 0.953 | S. cerevisiae deletion strains, locus YKL068W, active compounds read low 1 | S. cerevisiae deletion strains, locus YKL085W, strain MDH1 (second series), active compounds read low 0.991 | S. cerevisiae deletion strains, locus YKL085W, strain MDH1, active compounds read low 0.991 | S. cerevisiae deletion strains, locus YKL160W, strain elf1, active compounds read low 1 | S. cerevisiae deletion strains, locus YKL190W, strain CNB1, active compounds read low 1 | S. cerevisiae deletion strains, locus YKR001C, strain vps1, active compounds read low 0.961 | S. cerevisiae deletion strains, locus YKR026C, strain gcn3, active compounds read low 1.02 | S. cerevisiae deletion strains, locus YKR091W, strain srl3, active compounds read low 1.02 | S. cerevisiae deletion strains, locus YLL001W, strain dnm1, active compounds read low 1.02 | S. cerevisiae deletion strains, locus YLL026W, active compounds read low 1.02 | S. cerevisiae deletion strains, locus YLL041C, strain sdh2, active compounds read low 1 | S. cerevisiae deletion strains, locus YLR027C, strain aat2, active compounds read low 1.01 | S. cerevisiae deletion strains, locus YLR039C, strain RIC1, active compounds read low 1.04 | S. cerevisiae deletion strains, locus YLR058C, strain SHM2, active compounds read low 1.01 | S. cerevisiae deletion strains, locus YLR102C, strain apc9, active compounds read low 0.988 | S. cerevisiae deletion strains, locus YLR221C, strain rsa3, active compounds read low 0.995 | S. cerevisiae deletion strains, locus YLR258W, strain gsy2, active compounds read low 0.993 | S. cerevisiae deletion strains, locus YLR262C, strain YPT6, active compounds read low 0.99 | S. cerevisiae deletion strains, locus YLR268W, strain sec22, active compounds read low 0.993 | S. cerevisiae deletion strains, locus YLR320W, strain mms22, active compounds read low 0.981 | S. cerevisiae deletion strains, locus YLR330W, strain CHS5, active compounds read low 0.993 | S. cerevisiae deletion strains, locus YLR342W, strain FKS1 (second series), active compounds read low 1.1 | S. cerevisiae deletion strains, locus YLR342W, strain FKS1, active compounds read low 0.98 | S. cerevisiae deletion strains, locus YLR370C, strain arc18, active compounds read low 1.01 | S. cerevisiae deletion strains, locus YLR371W, strain rom2, active compounds read low 0.979 | S. cerevisiae deletion strains, locus YLR384C, strain iki3, active compounds read low 1 | S. cerevisiae deletion strains, locus YLR418C, strain cdc73, active compounds read low 0.931 | S. cerevisiae deletion strains, locus YML016C, strain PPZ1, active compounds read low 1.03 | S. cerevisiae deletion strains, locus YML032C, strain rad52, active compounds read low 0.99 | S. cerevisiae deletion strains, locus YML120C, strain ndi1, active compounds read low 1 | S. cerevisiae deletion strains, locus YML124C, strain tub3, active compounds read low 0.992 | S. cerevisiae deletion strains, locus YMR078C, strain ctf18, active compounds read low 0.981 | S. cerevisiae deletion strains, locus YMR125W, strain sto1, active compounds read low 1.04 | S. cerevisiae deletion strains, locus YMR129W, active compounds read low 1.02 | S. cerevisiae deletion strains, locus YMR205C, strain PFK2, active compounds read low 0.974 | S. cerevisiae deletion strains, locus YMR223W, strain ubp8, active compounds read low 0.995 | S. cerevisiae deletion strains, locus YMR307W, strain GAS1, active compounds read low 1.08 | S. cerevisiae deletion strains, locus YNL067W, strain RPL9B, active compounds read low 0.984 | S. cerevisiae deletion strains, locus YNL071W, strain lat1, active compounds read low 1.02 | S. cerevisiae deletion strains, locus YNL153C, strain GIM3, active compounds read low 1 | S. cerevisiae deletion strains, locus YNL233W, strain BNI4, active compounds read low 0.964 | S. cerevisiae deletion strains, locus YNL248C, strain rpa49, active compounds read low 1.01 | S. cerevisiae deletion strains, locus YNL250W, strain rad50, active compounds read low 0.968 | S. cerevisiae deletion strains, locus YNL271C, strain bni1, active compounds read low 0.964 | S. cerevisiae deletion strains, locus YNL298W, strain CLA4, active compounds read low 0.979 | S. cerevisiae deletion strains, locus YNL307C, strain MCK1, active compounds read low 0.979 | S. cerevisiae deletion strains, locus YNL322C, strain KRE1 (second series), active compounds read low 1.05 | S. cerevisiae deletion strains, locus YNL322C, strain KRE1, active compounds read low 0.998 | S. cerevisiae deletion strains, locus YNR049C, strain mso1, active compounds read low 1.02 | S. cerevisiae deletion strains, locus YNR052C, strain pop2, active compounds read low 0.969 | S. cerevisiae deletion strains, locus YOL006C, strain TOP1, active compounds read low 0.885 | S. cerevisiae deletion strains, locus YOL012C, strain htz1 1.2 | S. cerevisiae deletion strains, locus YOL147C, strain pex11, active compounds read low 0.987 | S. cerevisiae deletion strains, locus YOR001W, strain rrp6, active compounds read low 0.997 | S. cerevisiae deletion strains, locus YOR061W, strain CKA2, active compounds read low 1.03 | S. cerevisiae deletion strains, locus YOR069W, strain VPS5, active compounds read low 1.02 | S. cerevisiae deletion strains, locus YOR070C, strain gyp1, active compounds read low 0.975 | S. cerevisiae deletion strains, locus YOR080W, strain dia2, active compounds read low 1.02 | S. cerevisiae deletion strains, locus YOR083W, strain WHI5, active compounds read low 0.976 | S. cerevisiae deletion strains, locus YOR136W, strain idh2, active compounds read low 0.972 | S. cerevisiae deletion strains, locus YOR144C, strain elg1, active compounds read low 0.999 | S. cerevisiae deletion strains, locus YOR184W, strain ser1, active compounds read low 0.982 | S. cerevisiae deletion strains, locus YOR265W, strain rbl2, active compounds read low 0.984 | S. cerevisiae deletion strains, locus YOR270C, strain vph1, active compounds read low 0.835 | S. cerevisiae deletion strains, locus YOR290C, strain snf2, active compounds read low 0.985 | S. cerevisiae deletion strains, locus YOR316C, strain cot1, active compounds read low 1 | S. cerevisiae deletion strains, locus YPL078C, strain atp4, active compounds read low 1.01 | S. cerevisiae deletion strains, locus YPL106C, strain sse1, active compounds read low 0.893 | S. cerevisiae deletion strains, locus YPL240C, strain hsp82, active compounds read low 1.02 | S. cerevisiae deletion strains, locus YPR119W, strain clb2, active compounds read low 0.999 | S. cerevisiae deletion strains, locus YPR141C, strain kar3, active compounds read low 0.964 | S. cerevisiae deletion strains, locus YPR163C, strain tif3, active compounds read low 0.987 | S. cerevisiae deletion strains, locus YPR167C, strain met16, active compounds read low 0.986 | S. cerevisiae deletion strains, strain wtn01, active compounds read low 0.994 | S. cerevisiae strains, strain wild type, active compounds read low 1.01
active: S. cerevisiae deletion strains, locus YAL021C, strain ccr4, active compounds read low 0.833 | S. cerevisiae deletion strains, locus YDR069C, strain doa4, active compounds read low 0.797 | S. cerevisiae deletion strains, locus YDR137W, strain rgp1, active compounds read low 0.833 | S. cerevisiae deletion strains, locus YER015W, strain faa2, active compounds read low 0.926 | S. cerevisiae deletion strains, locus YHR027C, strain rpn1, active compounds read low 0.849 | S. cerevisiae deletion strains, locus YLR262C, strain YPT6 (second series), active compounds read low 0.766 | S. cerevisiae deletion strains, locus YLR357W, strain rsc2, active compounds read low 0.807 | S. cerevisiae deletion strains, locus YMR058W, strain fet3, active compounds read low 0.338 | S. cerevisiae deletion strains, locus YMR231W, strain pep5, active compounds read low 0.762 | S. cerevisiae deletion strains, locus YNL209W, strain ssb2, active compounds read low 0.735 | S. cerevisiae deletion strains, locus YOR106W, strain vam3, active compounds read low 0.648 | S. cerevisiae deletion strains, locus YPL051W, strain arl3, active compounds read low 0.82
